This note sets out measurements from PubChem BioAssay.

Active and inactive are the calls of the source.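 The calls were made as follows, unless noted: active = compound raises insulin release from rat beta cells at 5 mM glucose, no numeric limit stated; inactive = the rest.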 Starred links: 1 amine or outer side, 2 acyl side, 3 side chain; linkers in the order of their positions; H or OH if unused. Positions of bridges follow the written chain, without caps; N, C: chain ends. Non-standard residues stand in square brackets, D forms with d. Residues, ends and D or L forms follow the SMILES beside them. ξ: configuration not given here. *: point of attachment. ΔAla(3-NHCONH2) = NC(=O)NC=C(N)C(=O)O; X1 = NC1=NCCC(C(N[*:1])C(=O)[*:2])N1; ξβ3hOrn = NCCCC(N)CC(=O)*; Dap = NC[CH](N)C(=O)O

Assay [1] in a line: stimulators of nuclear beta-catenin in C2C12, primary screen, imaging, WNT3A-conditioned medium, mouse C2C12, NPC library (AID 1117326; in the data active = nuclear beta-catenin stimulation mostly above about 4.2%, no sharp cut-off; inactive = mostly below about 10%; also: reference of the scale not given here). As to conditions: stronger effect = higher value.
Assay [2] in a line: stimulators of insulin release from INS-1E, primary screen, cell-based, 5 mM glucose, NPC library (AID 1117329). Also: reference of the scale not given here. As to conditions: rat INS-1E insulin secretion, at 10 µM, stronger effect = higher value.
The nature of assay [3]: growth inhibition of GSK3B-pretreated HCT116 cells – cell-based, CellTiter-Glo, 0.2 to 20 µM (AID 1117336;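 active = compounds lowering colon cancer cell viability after pretreatment blocking the GSK3B kinase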). As to conditions: HCT116 viability after GSK3B inhibitor, at 20 µM, stronger effect = higher value. On the technique in general: ATP-based viability assays read luminescence as a measure of living cells.
A short description of assay [4]: inhibition of endothelial tube formation, primary screen, imaging, VEGF stimulated, CD31 staining, tube area, NPC library (AID 1117340;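 active = compound that reduces growth-factor-driven endothelial tube area in a mixed cell culture, no cutoff stated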). Conditions: VEGF-stimulated ADSC/ECFC co-culture, at 10 µM, stronger effect = higher value.
The nature of assay [5]: glucagon-like peptide 1 release enhancers, primary assay, NCI-H716 cell line, NPC library (AID 1117341;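 active = compound raises GLP1 secretion from the human gut endocrine cells, with no numeric limit stated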; also: reference of the scale not given here). As to conditions: NCI-H716 cells, at 10 µM, stronger effect = higher value.
Assay [6] in a line: HCT116 colon cancer cell growth inhibition, primary screen, CellTiter-Glo luminescence, NPC library (AID 1117342;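 active = compounds that lower survival of HCT116 colon cancer cells in the luminescence readout, no numeric limit stated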). Conditions: at 20 µM (top of the series).
Assay [7] can be described thus: CellTiter-Glo luminescent readout of SW480 viability loss, NPC library primary (AID 1117343;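 active = compounds that lower viability of the colon cancer cells in the luminescence readout, with no numeric limit stated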). As to conditions: CellTiter-Glo luminescence; at 20 µM (top of the series).
The nature of assay [8]: decreased DLD-1 cellular survival, CellTiter-Glo luminescent readout, NPC compound collection, primary HTS (AID 1117346;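 active = compounds that lower survival of DLD-1 colon cancer cells in the luminescence readout, no cutoff given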). As to conditions: DLD-1 viability, CellTiter-Glo luminescence; at 20 µM (top of the series).

Turning to `O=C(O)c1c(O)c(-c2ccccc2)nc2ccccc12`, the nuclear beta-catenin stimulation in assay [1] (at 10 µM) is 0.5% (inactive); in assay [1] (stimulation, at 2 µM) it was -0.8%. The insulin secretion stimulation in assay [2] was 3% (inactive). Further, the viability decrease in assay [3] was 66.1% (active). In assay [4], the tube area decrease is 2.6% (inactive). The GLP1 secretion stimulation in assay [5] was -0.1% (inactive). Moreover, the inhibition of viability in assay [6] is 39.2% (inactive). In addition, the viability decrease (inhibition) in assay [7] was 107% (active); in assay [8], 39% (inactive).
Turning to `NCCCC(N)CC(=O)NCC1NC(=O)C(CO)NC(=O)C(N)CNC(=O)C(C2CCN=C(N)N2)NC(=O)C(=CNC(N)=O)NC1=O` (stereo not drawn) (H-[Dap]S[Dap](ξβ3hOrn)[ΔAla(3-NHCONH2)][X1]; lactam 1-C; configuration not given here), the nuclear beta-catenin stimulation in assay [1] (at 10 µM) was 0.2% (inactive); in assay [1] (stimulation, at 2 µM), 1.8%. Also, in assay [2], the insulin secretion stimulation is -0.9% (inactive). Moreover, the viability decrease in assay [3] is 3.9% (inactive). Further, in assay [4], the tube area decrease was -1% (inactive). In addition, the GLP1 secretion stimulation in assay [5] was -1.3% (inactive). Besides, the inhibition of viability in assay [6] is -22.2% (inactive). Besides, the viability decrease (inhibition) in assay [7] was -3.4% (inactive); in assay [8] it was -12% (inactive).
Regarding `Cc1cc(CC(=O)O)c(C)n1-c1ccc(Cl)cc1`, the nuclear beta-catenin stimulation in assay [1] (at 10 µM) is -0.5% (inactive); in assay [1] (stimulation, at 2 µM) it was -0.4%. In addition, in assay [2], the insulin secretion stimulation is 2.3% (inactive). Moreover, in assay [3], the viability decrease was -14.4% (inactive). Also, in assay [4], the tube area decrease was 1.3% (inactive). Moreover, the GLP1 secretion stimulation in assay [5] is -0.2% (inactive). Besides, the inhibition of viability in assay [6] was 7.9% (inactive). Moreover, the viability decrease (inhibition) in assay [7] is 11.7% (inactive); in assay [8] it was -14.3% (inactive).
Consider `CCN(CC)CCNC(=O)COc1ccc(Cl)cc1`, for which the nuclear beta-catenin stimulation in assay [1] (at 10 µM) was -2.4% (inactive); in assay [1] (stimulation, at 2 µM), -0.4%. The insulin secretion stimulation in assay [2] is 0.9% (inactive). In assay [3], the viability decrease was -9.5% (inactive). In addition, in assay [4], the tube area decrease is -3.5% (inactive). For the same molecule, the GLP1 secretion stimulation in assay [5] is -4.5% (inactive). Also, the inhibition of viability in assay [6] is 22.7% (inactive). The viability decrease (inhibition) in assay [7] is 34.2% (inactive); in assay [8], 0.6% (inactive).
As for `N#C/C(=C1\SCC(c2ccccc2Cl)S1)n1ccnc1` (stereo unspecified), the nuclear beta-catenin stimulation in assay [1] (at 10 µM) was 2% (inactive); in assay [1] (stimulation, at 2 µM) it was 2.6%. Also, in assay [2], the insulin secretion stimulation is -2.4% (inactive). Moreover, the viability decrease in assay [3] is 13.1% (inactive). Moreover, the tube area decrease in assay [4] is 21.9% (inactive). In assay [5], the GLP1 secretion stimulation was 0.1% (inactive). Further, the inhibition of viability in assay [6] is 21.7% (inactive). Further, the viability decrease (inhibition) in assay [7] is 85.4% (active); in assay [8], 35.2% (inactive).
Turning to `Cc1c(C(=O)NCCO)[n+](=O)c2ccccc2n1[O-]`, the nuclear beta-catenin stimulation is 5% (inactive) in assay [1] (at 10 µM) and 3% in assay [1] (stimulation, at 2 µM). Also, the insulin secretion stimulation in assay [2] is -1.6% (inactive). Moreover, the viability decrease in assay [3] was -6.4% (inactive). In addition, the tube area decrease in assay [4] is 14% (inactive). Further, the GLP1 secretion stimulation in assay [5] is -0.4% (inactive). Further, the inhibition of viability in assay [6] was 0.3% (inactive). Besides, the viability decrease (inhibition) in assay [7] was -17.1% (inactive); in assay [8], -6.2% (inactive).
As for `Cc1cccc(N(C)C(=S)Oc2ccc3c(c2)C2CCC3C2)c1` (stereo unspecified), the nuclear beta-catenin stimulation is 0.3% (inactive) in assay [1] (at 10 µM) and 0.6% in assay [1] (stimulation, at 2 µM). For the same molecule, in assay [2], the insulin secretion stimulation was 1% (inactive). The viability decrease in assay [3] was -64.8% (inactive). For the same molecule, the tube area decrease in assay [4] is 15.8% (inactive). Further, in assay [5], the GLP1 secretion stimulation is -4.7% (inactive). Besides, the inhibition of viability in assay [6] was 50.2% (active). In addition, the viability decrease (inhibition) in assay [7] was 80% (active); in assay [8], 56.8% (active).
`NCCNc1ccc(NCCN)c2c1C(=O)c1ccncc1C2=O`: the nuclear beta-catenin stimulation was 22.6% (inactive) in assay [1] (at 10 µM) and 8.9% in assay [1] (stimulation, at 2 µM). In addition, in assay [2], the insulin secretion stimulation was -0.4% (inactive). Besides, the viability decrease in assay [3] was 67.3% (active). Besides, the tube area decrease in assay [4] is 91.4% (active). In assay [5], the GLP1 secretion stimulation is -4.8% (inactive). Further, the inhibition of viability in assay [6] was 47% (inactive). The values for the viability decrease (inhibition) in assay [7] and in assay [8] were 1.2% (inactive) and 14.7% (inactive), respectively.
Regarding `CCCCC(=O)OCC(=O)[C@H]1[C@H](C)C[C@H]2[C@@H]3C[C@H](F)C4=CC(=O)C=C[C@]4(C)[C@@]3(F)[C@@H](O)C[C@@]21C`, the nuclear beta-catenin stimulation in assay [1] (at 10 µM) was -1.1% (inactive); in assay [1] (stimulation, at 2 µM), -1.4%. The insulin secretion stimulation in assay [2] is 13.7% (inactive). In addition, the viability decrease in assay [3] is -7.2% (inactive). Moreover, the tube area decrease in assay [4] is -11.7% (inactive). In addition, the GLP1 secretion stimulation in assay [5] is 0.8% (inactive). For the same molecule, in assay [6], the inhibition of viability was 17.1% (inactive). The results for the viability decrease (inhibition) in assay [7] and in assay [8] were -15.9% (inactive) and -9.9% (inactive), respectively.
On to `CC(C(=O)O)c1ccc(/C=C2\CCCCC2=O)cc1` (stereo unspecified), for which the nuclear beta-catenin stimulation in assay [1] (at 10 µM) was 0% (inactive); in assay [1] (stimulation, at 2 µM) it was -1.5%. Also, in assay [2], the insulin secretion stimulation is 0% (inactive). Besides, the viability decrease in assay [3] is 5.4% (inactive). Moreover, in assay [4], the tube area decrease is 0.5% (inactive). The GLP1 secretion stimulation in assay [5] is 2.1% (inactive). Moreover, the inhibition of viability in assay [6] is -19.6% (inactive). Also, the viability decrease (inhibition) in assay [7] was 25.5% (inactive); in assay [8], -23.7% (inactive).
For `c1ccc(CNCCNCc2ccccc2)cc1`, the nuclear beta-catenin stimulation is 4% (inactive) in assay [1] (at 10 µM) and 4.4% in assay [1] (stimulation, at 2 µM). For the same molecule, in assay [2], the insulin secretion stimulation was 3.4% (inactive). Also, in assay [3], the viability decrease was -31.8% (inactive). The tube area decrease in assay [4] was -24% (inactive). For the same molecule, the GLP1 secretion stimulation in assay [5] is 2.1% (inactive). Further, the inhibition of viability in assay [6] is -6.83% (inactive). Also, the viability decrease (inhibition) in assay [7] was 20% (inactive); in assay [8] it was -22.2% (inactive).
With `CCCCOC(=O)CCCCCCCCC(=O)OCCCC`, the nuclear beta-catenin stimulation in assay [1] (at 10 µM) was 1.4% (inactive); in assay [1] (stimulation, at 2 µM), 1%. Further, the insulin secretion stimulation in assay [2] was 2.4% (inactive). Also, the viability decrease in assay [3] was 10.4% (inactive). Also, the tube area decrease in assay [4] was 3.7% (inactive). For the same molecule, in assay [5], the GLP1 secretion stimulation was 1.9% (inactive). Further, in assay [6], the inhibition of viability was 13.3% (inactive). Besides, the viability decrease (inhibition) in assay [7] was -9.1% (inactive); in assay [8] it was 7.6% (inactive).
Turning to `COC(=O)C1=C(C)NC(COC(N)=O)=C(C(=O)OC(C)C)C1c1cccc(Cl)c1Cl` (stereo unspecified), the nuclear beta-catenin stimulation in assay [1] (at 10 µM) is 35.5% (inactive); in assay [1] (stimulation, at 2 µM), 0.7%. Moreover, the insulin secretion stimulation in assay [2] was 8.1% (inactive). Moreover, the viability decrease in assay [3] is 94.6% (active). In addition, in assay [4], the tube area decrease was 23.2% (inactive). The GLP1 secretion stimulation in assay [5] was 0.3% (inactive). Also, in assay [6], the inhibition of viability is 99.8% (active). Further, the viability decrease (inhibition) in assay [7] was 123% (active); in assay [8] it was 68.5% (active).
For `O=S(=O)(O)c1ccc(O)cc1`, the nuclear beta-catenin stimulation in assay [1] (at 10 µM) was 0.1% (inactive); in assay [1] (stimulation, at 2 µM), 2%. In addition, the insulin secretion stimulation in assay [2] was -2.6% (inactive). Also, in assay [3], the viability decrease was -3.65% (inactive). Moreover, in assay [4], the tube area decrease was 5.3% (inactive). Besides, the GLP1 secretion stimulation in assay [5] is -0.7% (inactive). Further, the inhibition of viability in assay [6] is -4% (inactive). Moreover, the viability decrease (inhibition) was 11.5% (inactive) in assay [7] and -5.95% (inactive) in assay [8].
